# Laboratory results published in PubChem BioAssay.
# Calls of active or inactive are those of the source.
# What was measured:
# [1] = E. coli DRC41 culture turbidity changes, primary screen, E. coli filamentation inducer project, strain DRC41, OD650, 48 h (AID 1152);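 also: E. coli MC1000 strain DRC41 lacking acrAB efflux pump and sulA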; settings: E. coli DRC41 (acrAB sulA), higher = more signal, called active from +8 up or from −8 down
# [2] = small-molecule binders of probe aLefty1, primary screen, biochemical, small-molecule microarray, 635/667 nm fluorescence (AID 1153); settings: higher = more signal;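 also: score merges spot fluorescence with signal-to-noise ratio from the scanned slide images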
# [3] = PSAC antagonists in infected red cells, primary screen, cell-based, P. falciparum Indochina, OD700, 1 h (AID 1154); settings: P. falciparum Indochina infected RBC osmotic lysis, higher = more signal, called active from +8 up or from −8 down
# [4] = PSAC antagonists in infected red cells, primary screen, cell-based, P. falciparum Indochina, OD700, 2 h (AID 1155);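 also: lysis reports solute entry through the parasite surface anion channel PSAC; channel blockers reduce lysis of infected cells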; settings: P. falciparum Indochina infected erythrocytes, osmotic lysis OD700; higher = more signal, called active from +8 up or from −8 down
# [5] = osmotic lysis modulators in infected erythrocytes, primary screen, PSAC antagonist project, cell-based, P. falciparum Indochina, OD700, 3 h (AID 1156); settings: higher = more signal, called active from +8 up or from −8 down
# [6] = PSAC antagonists in infected red cells, primary screen, cell-based, P. falciparum Indochina, OD700, 18 h (AID 1157); settings: P. falciparum Indochina infected erythrocytes, osmotic lysis OD700, 18 h; higher = more signal, called active from +8 up or from −8 down
# [7] = modulators of S6 phosphorylation in cells, primary screen, cell-based, A549, cytoblot, luminescence, serum-stimulated (AID 1158); settings: A549 phospho-S6 cytoblot, 5 h, higher = more signal;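 also: serum-stimulated A549 lung adenocarcinoma cells; signal is phosphorylated S6 detected by cytoblot immunostaining with HRP secondary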
# [8] = biological target: NADPH oxidase 2 (Homo sapiens) (UniProt P04839); test: NOX2-dependent H2O2 signal modulators, primary screen, NOX inhibitor project, cell-based, HEK293-NOX2, PMA-stimulated, Amplex Red fluorescence (AID 1159); settings: 45 min, higher = more signal, called active from +8 up or from −8 down; also: test concentration not given here
# [9] = biological target: NADPH oxidase 4 (Homo sapiens) (UniProt Q9NPH5); test: NOX4-dependent H2O2 signal modulators, primary screen, NOX inhibitor project, cell-based, HEK293-NOX4, tetracycline-induced, Amplex Red fluorescence (AID 1160); settings: 45 min, higher = more signal, called active from +8 up or from −8 down
# [10] = biological target: NADPH oxidase 5 (Homo sapiens) (UniProt Q96PH1); test: NOX5-dependent H2O2 signal modulators, primary screen, NOX inhibitor project, cell-based, HEK293-NOX5, Amplex Red fluorescence (AID 1161); settings: HEK293-NOX5, ionomycin, 45 min, higher = more signal
# [11] = A549 cell viability effects, profiling panel, calcein-AM fluorescence, 48 h, basal (AID 1162); settings: higher = more signal; also: test concentration not given here
# [12] = adipocyte viability effects, profiling panel, cell-based, 3T3-L1 adipocytes, calcein-AM fluorescence, 48 h, basal (AID 1163); settings: 3T3-L1 adipocytes viability, higher = more signal; also: test concentration not given here
# [13] = HepG2 cell viability effects, profiling panel, calcein-AM fluorescence, 48 h, basal (AID 1164); settings: higher = more signal; also: test concentration not given here
# [14] = MM1S cell viability effects, profiling panel, calcein-AM fluorescence, 48 h, basal (AID 1165); settings: higher = more signal;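 also: viability of MM1S multiple myeloma cells under basal unstimulated conditions; test concentration not given here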
# [15] = basal RPMI8226 viability, no added stimulus, profiling panel, cell-based, calcein-AM fluorescence, 48 h, PK04 Diversity Set (AID 1166); settings: RPMI8226 myeloma viability, higher = more signal;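 also: cells grown under basal conditions without added stimulus; test concentration not given here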
# [16] = basal HepG2 mitochondrial membrane potential changes, profiling panel, cell-based, JC-1 fluorescence, 24 h, 100 nL compound (AID 1167); settings: higher = more signal; also: test concentration not given here
# [17] = basal 3T3-L1 adipocyte mitochondrial potential changes, profiling panel, cell-based, JC-1 fluorescence, 3T3-L1 adipocytes, 24 h, 100 nL compound (AID 1168); settings: JC-1 mitochondrial fluorescence, higher = more signal, called active from +8 up or from −8 down; also: test concentration not given here
# [18] = basal RPMI8226 mitochondrial membrane potential changes, profiling panel, cell-based, JC-1 fluorescence, 24 h, 100 nL compound (AID 1169); settings: RPMI8226 myeloma, JC-1 mitochondrial potential fluorescence, higher = more signal; also: test concentration not given here
# [19] = basal MM1S mitochondrial membrane potential changes, profiling panel, cell-based, JC-1 fluorescence, 24 h, 100 nL compound (AID 1170); settings: higher = more signal; also: test concentration not given here
# [20] = A549 lung cancer cell viability effects, profiling panel, resazurin fluorescence, 24 h, PK04 Diversity Set (AID 1171); settings: higher = more signal, called active from +8 up or from −8 down; also: test concentration not given here
# NADPH oxidase 4 (Homo sapiens), sequence (Q9NPH5 whole entry, looked up): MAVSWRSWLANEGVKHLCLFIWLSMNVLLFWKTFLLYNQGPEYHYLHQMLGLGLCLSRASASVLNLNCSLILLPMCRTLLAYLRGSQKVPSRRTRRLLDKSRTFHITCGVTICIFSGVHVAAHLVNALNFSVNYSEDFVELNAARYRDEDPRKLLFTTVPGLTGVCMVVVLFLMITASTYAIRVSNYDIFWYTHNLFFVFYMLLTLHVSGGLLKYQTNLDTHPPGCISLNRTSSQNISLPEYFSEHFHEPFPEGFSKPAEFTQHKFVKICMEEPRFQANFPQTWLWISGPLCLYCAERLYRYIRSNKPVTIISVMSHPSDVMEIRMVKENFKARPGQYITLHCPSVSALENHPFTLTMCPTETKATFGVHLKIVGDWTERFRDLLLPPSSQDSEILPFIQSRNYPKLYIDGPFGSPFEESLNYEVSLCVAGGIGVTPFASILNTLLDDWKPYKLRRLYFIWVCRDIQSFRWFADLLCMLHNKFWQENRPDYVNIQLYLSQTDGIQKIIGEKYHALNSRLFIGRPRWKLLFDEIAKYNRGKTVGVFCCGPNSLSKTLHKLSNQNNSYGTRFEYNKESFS
# NADPH oxidase 2 (Homo sapiens), sequence (P04839 whole entry, looked up): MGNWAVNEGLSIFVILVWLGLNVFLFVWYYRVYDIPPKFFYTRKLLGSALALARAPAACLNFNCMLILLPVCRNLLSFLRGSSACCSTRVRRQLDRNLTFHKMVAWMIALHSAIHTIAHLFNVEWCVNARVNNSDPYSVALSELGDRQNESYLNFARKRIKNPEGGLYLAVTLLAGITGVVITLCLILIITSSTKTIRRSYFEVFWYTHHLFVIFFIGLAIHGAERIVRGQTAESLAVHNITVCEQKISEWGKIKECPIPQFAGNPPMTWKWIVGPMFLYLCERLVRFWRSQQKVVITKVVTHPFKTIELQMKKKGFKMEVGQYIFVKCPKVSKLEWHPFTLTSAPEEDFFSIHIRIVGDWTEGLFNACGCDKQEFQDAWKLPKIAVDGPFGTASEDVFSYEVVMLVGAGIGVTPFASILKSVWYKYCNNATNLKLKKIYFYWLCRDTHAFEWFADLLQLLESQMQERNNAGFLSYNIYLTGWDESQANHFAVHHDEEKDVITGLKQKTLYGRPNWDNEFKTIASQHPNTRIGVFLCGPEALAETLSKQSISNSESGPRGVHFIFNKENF
# NADPH oxidase 5 (Homo sapiens), sequence (Q96PH1 whole entry, looked up): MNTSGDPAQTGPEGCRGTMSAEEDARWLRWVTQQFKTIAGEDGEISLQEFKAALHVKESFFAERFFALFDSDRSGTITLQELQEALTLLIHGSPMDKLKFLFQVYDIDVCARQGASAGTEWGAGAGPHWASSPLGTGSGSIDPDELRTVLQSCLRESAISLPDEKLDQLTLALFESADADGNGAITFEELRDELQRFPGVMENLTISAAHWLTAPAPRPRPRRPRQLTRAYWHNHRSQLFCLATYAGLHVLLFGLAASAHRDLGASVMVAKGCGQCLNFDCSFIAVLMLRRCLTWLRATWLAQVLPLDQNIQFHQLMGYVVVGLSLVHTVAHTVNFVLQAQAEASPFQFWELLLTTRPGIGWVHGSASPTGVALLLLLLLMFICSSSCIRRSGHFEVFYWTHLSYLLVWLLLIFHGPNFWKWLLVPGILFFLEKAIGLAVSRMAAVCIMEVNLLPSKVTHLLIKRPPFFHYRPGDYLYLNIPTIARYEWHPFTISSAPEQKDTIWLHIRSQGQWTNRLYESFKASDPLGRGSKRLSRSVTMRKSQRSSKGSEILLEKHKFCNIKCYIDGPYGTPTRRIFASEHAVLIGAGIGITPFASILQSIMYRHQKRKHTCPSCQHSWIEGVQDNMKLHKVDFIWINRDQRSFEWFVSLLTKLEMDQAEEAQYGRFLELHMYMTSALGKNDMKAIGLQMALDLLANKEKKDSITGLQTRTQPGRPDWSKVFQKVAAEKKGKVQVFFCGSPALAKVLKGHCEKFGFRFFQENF
Structure (SMILES),z-score [1],composite z-score [2],z-score [3],z-score [4],z-score [5],z-score [6],z-score [7],z-score [8],z-score [9],z-score [10],z-score [11],z-score [12],z-score [13],z-score [14],z-score [15],z-score [16],z-score [17],z-score [18],z-score [19],z-score [20]
O=C1NC(=O)C2C1C=CC(C(O)c1ccc3c(c1)OCO3)N2Nc1ccccn1 (stereo not given),-0.0438 (inactive),-0.112,-0.113 (inactive),-0.665 (inactive),-0.752 (inactive),-0.839 (inactive),0.883,-1.27 (inactive),-3 (inactive),-1.73,0.732,-1.11,0.641,0.0178,-0.12,-0.465,-0.0272 (inactive),0.115,-0.263,-1.67 (inactive)
C=C(/C=C/CNS(=O)(=O)c1ccc(C)cc1)[C@H](O)[C@H]1CCCN1S(=O)(=O)c1ccccc1[N+](=O)[O-],0.611 (inactive),-0.185,11.5 (active),1.43 (inactive),0.643 (inactive),0.647 (inactive),0.229,-0.358 (inactive),-1.6 (inactive),-1.6,0.623,0.581,-0.291,-1.28,-0.264,-1.79,-0.221 (inactive),-0.525,-0.0633,0.594 (inactive)
COc1ccc([Si](C)(C)[C@H]2[C@H](CC(=O)N3Cc4ccccc4C[C@H]3CO)O[C@@]3(C(=O)N(Cc4cccc(N5CCCCC5=O)c4)c4ccccc43)[C@@H]2C)cc1,-0.431 (inactive),0.0391,3.41 (inactive),0.966 (inactive),0.357 (inactive),0.549 (inactive),1.83,-0.508 (inactive),0.916 (inactive),-0.169,-0.463,0.785,-0.229,-1.87,-3.08,-0.189,-0.198 (inactive),-1.07,-1.46,-0.646 (inactive)
C=C(CCCC)/C(=C/C[C@@H](OC(=O)c1ccncc1)c1cccc(OCCO)c1)c1cnc2ccccc2c1,0.0513 (inactive),0.284,19.1 (active),3.53 (inactive),0.902 (inactive),1.12 (inactive),0.462,-1.21 (inactive),-0.36 (inactive),-0.509,-0.021,1.14,-0.681,-2.65,-1.5,1.99,-0.891 (inactive),-0.497,0.117,0.586 (inactive)
CC(C)CN1C(=O)[C@@]2(c3ccc([N+](=O)[O-])cc3)CC(=O)N(CC34CC5CC(CC(C5)C3)C4)[C@@H]2c2ccc(CO)cc21,0.193 (inactive),0.129,1.17 (inactive),-0.377 (inactive),0.0846 (inactive),-1.17 (inactive),2.01,-0.187 (inactive),-0.981 (inactive),-0.986,-0.181,1.04,-0.744,-0.0484,-0.544,-0.849,-0.316 (inactive),0.833,-2.29,-0.186 (inactive)
CC[C@@H]1[C@H]2C3C(=O)N(CC)C(=O)C3CC(=O)[C@H]2[C@H](c2ccc(C)cc2)N1S(=O)(=O)c1ccc(C)cc1 (stereo not given in full),-0.272 (inactive),0.0026,2.27 (inactive),1.99 (inactive),0.925 (inactive),1.3 (inactive),-0.12,0.5 (inactive),0.458 (inactive),0.0674,-0.138,-0.303,-0.581,0.453,-0.144,0.248,0.438 (inactive),0.485,-1.02,-0.0875 (inactive)
[N-]=[N+]=NCc1ccccc1C[C@]1(C(=O)NCC(O)CO)N=C(c2ccc(OCCCO)cc2)O[C@H]1c1ccccc1CN=[N+]=[N-] (stereo not given in full),-0.0074 (inactive),0.865,19.3 (active),2.49 (inactive),1.81 (inactive),-0.481 (inactive),1.67,-1.97 (inactive),-2.19 (inactive),-1.41,-0.905,1.01,-0.426,-2.3,-2.6,0.136,-0.323 (inactive),-1.02,-0.555,-0.402 (inactive)
COC(=O)C(CC#Cc1ccc2c(c1)[C@]1(C(=O)N2)[C@H](C(=O)O)[C@H]2C(=O)O[C@H](c3ccccc3)[C@H](c3ccccc3)N2[C@@H]1c1ccccc1OCCO)C(=O)OC,-1.21 (inactive),0.658,4.19 (inactive),0.487 (inactive),-5.95 (inactive),-0.008 (inactive),0.029,1.37 (inactive),-1.33 (inactive),1.19,-0.045,-0.182,-0.219,-3.26,-4.09,-2.93,-0.236 (inactive),-0.441,-1.98,-0.327 (inactive)
CCOC(=O)C1=CC[C@@H](c2cc(Cl)ccc2Cl)N(S(=O)(=O)c2ccc(C)cc2)[C@H]1c1ccc(OC)cc1,-0.718 (inactive),0.369,2.98 (inactive),1.92 (inactive),0.926 (inactive),0.826 (inactive),-0.371,0.28 (inactive),-0.51 (inactive),0.465,-0.41,-0.603,0.118,-0.852,0.199,1.17,-1 (inactive),0.642,-2.07,-0.629 (inactive)
